# Data taken from PubChem BioAssay (Tox21).
# Unmarked numbers belong to inactive results. Inconclusive results are not listed. Entries that show only a call come without a potency. Activity calls are given as the source filed them. Unless noted, the call rests on the fitted dose curve; in most records, active means well fitted curve in the direction sought with a large enough effect in the repeat runs; inconclusive means weak or mixed curves; inactive means no such curve, though single readings can be large; an effect the other way counts as inactive or inconclusive.
# Experiments:
# [1] = qHTS assay to identify small molecule antagonists of the estrogen related receptor (ERR) signaling pathway from Tox21 library - cell viability counter screen (AID 1224834); further: nearly all actives have a fitted effect of over 30% in size
# Summary of the method: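 ERR reporter cells, 2,000 per well, rested 6 h, then exposed to compound in DMSO for 17.5 hours at 37 C. Viability read as fluorescence after 30 min with CellTiter-Fluor.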
# [2] = target: Luciferin 4-monooxygenase (Photinus pyralis) (UniProt P08659); assay: qHTS assay to identify small molecule inhibitors of firefly luciferase (AID 1224835); further: nearly all actives have a fitted effect of over 25% in size; further: potency means the concentration at half of the fitted maximal effect
# Chain of Luciferin 4-monooxygenase (Photinus pyralis) (P08659 whole entry, looked up): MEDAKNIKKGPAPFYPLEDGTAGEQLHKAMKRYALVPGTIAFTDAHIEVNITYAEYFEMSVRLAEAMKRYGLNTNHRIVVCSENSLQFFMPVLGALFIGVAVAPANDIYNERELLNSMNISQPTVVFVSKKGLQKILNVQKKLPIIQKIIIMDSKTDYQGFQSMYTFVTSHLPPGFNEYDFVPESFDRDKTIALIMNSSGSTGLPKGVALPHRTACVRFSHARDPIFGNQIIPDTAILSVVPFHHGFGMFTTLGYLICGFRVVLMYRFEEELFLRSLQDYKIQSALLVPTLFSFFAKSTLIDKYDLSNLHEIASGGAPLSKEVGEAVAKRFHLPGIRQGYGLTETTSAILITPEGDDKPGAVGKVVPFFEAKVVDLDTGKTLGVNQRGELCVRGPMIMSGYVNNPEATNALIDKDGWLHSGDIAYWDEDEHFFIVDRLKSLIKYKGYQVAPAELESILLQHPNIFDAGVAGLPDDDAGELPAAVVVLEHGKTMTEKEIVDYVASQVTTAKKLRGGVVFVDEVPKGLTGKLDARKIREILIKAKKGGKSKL
# Summary of the method: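 Quantitative HTS format; KM concentrations of both substrates. Purified P. pyralis FLuc activity quantified from luminescence images.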
# [3] = qHTS assay to identify small molecule agonists of the constitutive androstane receptor (CAR) signaling pathway - cell viability counter screen (AID 1224836); further: series mostly up to about 92 µM; nearly all actives have a fitted effect of over 45% in size
# Summary of the method: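 Using CellTiter-Fluor, viability of HepG2 cells harbouring hCAR and CYP2B6-2.2kb was measured following 23 h incubation with a 15-concentration compound series plus PK11195 (0.75 uM final).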
# [4] = qHTS assay to identify small molecule antagonists of the constitutive androstane receptor (CAR) signaling pathway - cell viability counter screen (AID 1224837); further: series mostly up to about 92 µM; nearly all actives have a fitted effect of over 45% in size
# Summary of the method: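 HepG2 cells stably carrying hCAR and CYP2B6-2.2kb reporter, stimulated with 50 nM CITCO and compounds at 15 concentrations for 23 h at 37 C. Viability measured by CellTiter-Fluor fluorescence.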
# [5] = target: Nuclear receptor subfamily 1 group I member 3 (Homo sapiens) (UniProt Q14994); assay: qHTS assay to identify small molecule antagonists of the constitutive androstane receptor (CAR) signaling pathway (AID 1224838); further: nearly all actives have a fitted effect of over 40% in size
# Chain of Nuclear receptor subfamily 1 group I member 3 (Homo sapiens) (Q14994 whole entry, looked up): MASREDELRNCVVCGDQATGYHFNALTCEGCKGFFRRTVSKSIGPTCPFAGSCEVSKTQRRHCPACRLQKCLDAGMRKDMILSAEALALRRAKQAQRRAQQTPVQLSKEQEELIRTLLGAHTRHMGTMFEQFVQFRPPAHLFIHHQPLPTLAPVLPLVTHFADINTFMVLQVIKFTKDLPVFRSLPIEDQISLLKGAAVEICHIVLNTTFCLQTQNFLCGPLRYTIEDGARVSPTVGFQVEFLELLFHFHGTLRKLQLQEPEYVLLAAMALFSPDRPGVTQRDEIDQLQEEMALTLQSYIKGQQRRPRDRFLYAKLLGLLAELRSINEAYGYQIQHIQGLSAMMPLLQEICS
# Summary of the method: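 HepG2 cells stably carrying hCAR and a CYP2B6-2.2kb luciferase reporter, seeded 4 hrs before compound (15 concentrations). Stimulated with 50 nM CITCO for 24 hr at 37 C. ONE-Glo luminescence read after 30 min at room temperature.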
# [6] = target: Nuclear receptor subfamily 1 group I member 3 (Homo sapiens) (UniProt Q14994); assay: qHTS assay to identify small molecule agonists of the constitutive androstane receptor (CAR) signaling pathway (AID 1224839); further: series mostly up to about 92 µM; nearly all actives have a fitted effect of over 15% in size
# Summary of the method: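 Double-stable HepG2 cells (hCAR, CYP2B6-2.2kb) seeded 4 h before compound addition. Exposure 24 h with 0.75 uM PK11195 final. Luciferase detected by ONE-Glo.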
# [7] = qHTS assay to identify small molecule antagonists of the estrogen related receptor signaling pathway with the pleiotropic PPARgamma coactivator (PGC) from Tox21 10K library - cell viability counter screen (AID 1224840; active means well fitted cell-killing curve with a large enough effect in the repeat runs, not every such curve was filed as active; further: nearly all actives have a fitted effect of over 40% in size)
# Summary of the method: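 PGC/ERR cells (2,000/well) plated 6 h, then compound-treated for 17.5 h at 37 C. Viability measured by CellTiter-Fluor fluorescence after 30 min at 37 C, multiplexed with the pathway assay.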
# [8] = qHTS assay to identify small molecule antagonists of the estrogen related receptor signaling pathway with the pleiotropic PPARgamma coactivator (PGC) from Tox21 10K library (AID 1224841; call rule not given here; further: series mostly up to about 92 µM; actives are mostly falling curves and most rising ones were filed inactive; nearly all actives have a fitted effect of over 50% in size)
# Summary of the method: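 PGC/ERR cell line, 2,000 cells/well, pre-incubated 6 hours at 37 C, then exposed to compounds for 18 hours at 37 C; luciferase read with One-Glo luminescence after 30 min at room temperature.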
# [9] = qHTS assay to identify small molecule agonists of the estrogen related receptor signaling pathway with the pleiotropic PPARgamma coactivator (PGC) from Tox21 10K library (AID 1224842); further: nearly all actives have a fitted effect of over 15% in size
# Summary of the method: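 PGC/ERR reporter cells (NTP line) were seeded 2,000 per well, rested 6 h at 37 C/5% CO2, then pin-dosed with compounds in DMSO for 18 h at 37 C; luciferase read by One-Glo luminescence after 30 min at room temperature.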
# [10] = qHTS assay to identify small molecule agonists of the hypoxia (HIF-1) signaling pathway - cell viability counter screen (AID 1224844; calls by dose curve; further: nearly all actives have a fitted effect of over 50% in size)
# Summary of the method: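 HRE-bla ME-180 cells, 2,000/well in 0.5% dialyzed FBS medium, treated 17 h at 37C with compounds. Viability read in the same wells as the bla reporter, by CellTiter-Glo luminescence after 30 min at room temperature.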
# [11] = qHTS assay to identify small molecule agonists of H2AX (AID 1224845; active means well fitted activation curve with a large enough effect in the signal ratio in the repeat runs, not every such curve was filed as active; the % refers to the signal ratio)
# Summary of the method: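 Wild-type CHO-K1 cells plated overnight, then exposed 3 hr at 37C to compounds at 15 concentrations (0.76% DMSO). Lysed, then HTRF anti-pH2AX(S139)-cryptate/anti-H2AX-d2 detection after 24 hr at room temperature; emissions 665 and 620 nm.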
# [12] = qHTS assay to identify small molecule agonists of the hypoxia (HIF-1) signaling pathway (AID 1224846; active means well fitted activation curve with a large enough effect in the signal ratio in the repeat runs, not every such curve was filed as active; the % refers to the signal ratio)
# Summary of the method: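 HRE-bla ME-180 beta-lactamase reporter cells in medium with 0.5% dialyzed FBS, pre-incubated 5 h then exposed to compounds 17 h at 37C, 5% CO2; reporter induction read with CCF4-AM FRET substrate.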
# [13] = qHTS assay to identify small molecule antagonists of the estrogen related receptor (ERR) signaling pathway from Tox21 library (AID 1224848); further: nearly all actives have a fitted effect of over 50% in size
# Summary of the method: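 Screening used an ERR reporter line supplied by NTP, exposed for 18 h at 37 C to library compounds delivered in DMSO. Signal was luciferase luminescence developed with ONE-Glo at room temperature for 30 min.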
# [14] = qHTS assay to identify small molecule agonists of the estrogen related receptor (ERR) signaling pathway from Tox21 library (AID 1224849; calls by dose curve; further: nearly all actives have a fitted effect of over 15% in size)
# Summary of the method: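 ERR reporter cells (NTP line) pre-incubated 6 hours at 37 C, then exposed to compounds for 18 hours at 37 C. ONE-Glo luciferase luminescence was read after 30 minutes at room temperature.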
# [15] = qHTS RealTime-Glo MT Cell Viability Assay in HepG2 cells - 24 hour (AID 1224867); further: nearly all actives have a fitted effect of over 50% in size
# Summary of the method: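 Cells + NanoLuc/prosubstrate dispensed (600 cells/well) → 5 h at 37 C/5% CO2 → compounds in DMSO transferred → 40 h incubation at 37 C, luminescence read at 0, 8, 16, 24, 32, 40 h.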
# [16] = qHTS RealTime-Glo MT Cell Viability Assay in HEK293 cells - 32 hour (AID 1224868)
# Summary of the method: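 Tox21 10K qHTS, HEK293, 600 cells/well, RealTime-Glo reagent co-dispensed with cells; 5 h preincubation, compound by pintool, 37 C, luminescence at 0–40 h.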
# [17] = A CellTox Green Cytotoxicity Assay to monitor cytotoxicity in HEK293 cells - 0 hour (AID 1224869); further: nearly all actives have a fitted effect of over 50% in size
# Summary of the method: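 HEK293 cells, 600/well, were preincubated 5 hours and then exposed to compounds at 37 C for up to 40 hours. A cell-impermeant cyanine dye staining dead-cell DNA was read by fluorescence at 0, 8, 16, 24, 32 and 40 h time points.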
# [18] = qHTS RealTime-Glo MT Cell Viability Assay in HepG2 cells - 40 hour (AID 1224870); further: nearly all actives have a fitted effect of over 50% in size
# Summary of the method: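 HepG2 cells mixed with RealTime-Glo MT reagents (NanoLuc plus cell-permeant prosubstrate) were seeded at 600 cells/well, incubated 5 h at 37 C/5% CO2, then pinned with compounds in DMSO; nonlytic luminescence tracked viability during 40 h treatment.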
# [19] = target: Thyrotropin receptor (Homo sapiens) (UniProt P16473); assay: qHTS assay to identify small molecule agonists of the thyroid stimulating hormone receptor (TSHR) signaling pathway (AID 1224843; calls by dose curve; further: nearly all actives have a fitted effect of over 45% in size)
# Chain of Thyrotropin receptor (Homo sapiens) (P16473 whole entry, looked up): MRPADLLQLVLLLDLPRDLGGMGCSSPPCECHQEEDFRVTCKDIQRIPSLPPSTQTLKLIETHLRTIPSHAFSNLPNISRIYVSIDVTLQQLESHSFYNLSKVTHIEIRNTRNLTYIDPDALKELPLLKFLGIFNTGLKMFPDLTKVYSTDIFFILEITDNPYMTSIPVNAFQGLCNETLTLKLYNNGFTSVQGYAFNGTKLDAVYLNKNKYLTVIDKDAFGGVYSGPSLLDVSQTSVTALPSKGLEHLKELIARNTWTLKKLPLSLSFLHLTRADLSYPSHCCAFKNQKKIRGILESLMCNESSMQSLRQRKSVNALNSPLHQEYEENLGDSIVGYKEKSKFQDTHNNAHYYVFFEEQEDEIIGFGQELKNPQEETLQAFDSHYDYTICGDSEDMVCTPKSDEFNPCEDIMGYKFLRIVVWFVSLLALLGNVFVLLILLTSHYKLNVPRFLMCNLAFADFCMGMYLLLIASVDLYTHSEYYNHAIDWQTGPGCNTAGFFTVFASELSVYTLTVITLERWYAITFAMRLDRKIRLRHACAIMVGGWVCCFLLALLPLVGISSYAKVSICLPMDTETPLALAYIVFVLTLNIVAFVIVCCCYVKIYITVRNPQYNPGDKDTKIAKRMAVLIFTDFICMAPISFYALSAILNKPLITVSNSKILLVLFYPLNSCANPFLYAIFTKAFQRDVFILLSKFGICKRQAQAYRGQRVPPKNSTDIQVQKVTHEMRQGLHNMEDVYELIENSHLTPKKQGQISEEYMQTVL
# Summary of the method: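 Cell line HEK293 with TSHR; density 800/well. Exposure 30 min RT. Readout HTRF cAMP (cAMP-d2/anti-cAMP-cryptate), 1 h RT before reading.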
# [20] = qHTS assay to identify small molecule agonists of H2AX - cell viability counter screen (AID 1224847; calls by dose curve; further: top concentration of the series differs between compounds; nearly all actives have a fitted effect of over 30% in size)
# Summary of the method: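 Quantitative HTS viability measurement: CHO-K1 wild-type cells in serum (10% FBS) medium, short 3 hr drug exposure at 37C with 0.76% DMSO, CellTiter-Glo luminescent detection.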
SMILES,Potency [1],Potency [2],outcome [3],outcome [4],Potency [5],Potency [6],outcome [7],Potency [8],Potency [9],Potency [10],Potency [11],outcome [12],Potency [13],outcome [14],outcome [15],Potency [16],outcome [17],Potency [18],Potency [19],outcome [20]
Nc1c2c(nc3c1CCC3)CCCC2,inactive,inactive,inactive,inactive,inactive,inactive,inactive,inactive,inactive,inactive,inactive,inactive,inactive,inactive,inactive,inactive,inactive,inactive,–,–
CC(=O)c1cnccn1,inactive,inactive,inactive,inactive,inactive,inactive,inactive,–,–,inactive,inactive,inactive,–,–,inactive,inactive,inactive,inactive,inactive,inactive
COCCOCC(OC)OC,inactive,inactive,inactive,inactive,inactive,inactive,inactive,inactive,inactive,inactive,inactive,inactive,inactive,inactive,inactive,inactive,inactive,inactive,–,inactive
C[C@@H]1CCC[C@H](C)N1,inactive,inactive,inactive,inactive,inactive,inactive,inactive,inactive,inactive,inactive,–,–,inactive,inactive,inactive,inactive,inactive,inactive,inactive,inactive
CCCCOCCOC(=O)CCCCCCCCC(=O)OCCOCCCC,inactive,inactive,inactive,inactive,inactive,inactive,inactive,inactive,inactive,inactive,inactive,inactive,inactive,inactive,inactive,inactive,inactive,inactive,inactive,inactive
Cc1ccc(C(=O)c2ccc(CC(=O)O)n2C)cc1,inactive,15.5 µM (active),inactive,inactive,inactive,inactive,inactive,inactive,inactive,inactive,–,–,inactive,inactive,inactive,inactive,inactive,–,inactive,–
CC(C)(C)OC(=O)c1cccc(N)c1,inactive,57.9 µM (active),inactive,inactive,inactive,inactive,inactive,–,–,inactive,inactive,inactive,–,–,inactive,inactive,inactive,inactive,inactive,inactive
